# High-throughput results as filed in PubChem BioAssay.
# CtBP-E1A inh = qHTS Assay for Inhibitors of the CtBP/E1A Interaction; CtBP / adenovirus E1A interaction (AlphaScreen); AlphaScreen GST-E1A/His-CtBP binding, 1536-well; hits give low values; activity change, % (no concentration beside the values); hit rate 0.49% among 340,000; AID 651724, 2012; in the data active = activity change below about -65%; inconclusive = mostly about -30% to -63%; note: % is set by controls: 0 for no effect and ±100 for the full control effect
#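 GST-E1A and His-tagged CtBP (125 nM each as 5X stock) were preincubated with pin-transferred compound for 2 h at 37 °C in the dark, then glutathione donor and nickel acceptor beads were added for 1 h before AlphaScreen reading.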
# G9a block = qHTS Assay for Inhibitors of Histone Lysine Methyltransferase G9a; Histone-lysine N-methyltransferase EHMT2 (Homo sapiens), Q96KQ7; G9a H3K9 monomethylation, AlphaScreen, 2 h; Potency, µM (series often up to 102 µM), inactives show top-dose activity, negative = inhibition, hits mostly inhibitors; hit rate 8.8% among 350,000; AID 504332, 2011; note: potency is the fitted concentration of half-maximal effect; % is set by controls: 0 for no effect and ±100 for the full control effect; nearly all actives have a fitted effect of over 75% in size
# Target sequence (Q96KQ7 913-1193 limits assumed): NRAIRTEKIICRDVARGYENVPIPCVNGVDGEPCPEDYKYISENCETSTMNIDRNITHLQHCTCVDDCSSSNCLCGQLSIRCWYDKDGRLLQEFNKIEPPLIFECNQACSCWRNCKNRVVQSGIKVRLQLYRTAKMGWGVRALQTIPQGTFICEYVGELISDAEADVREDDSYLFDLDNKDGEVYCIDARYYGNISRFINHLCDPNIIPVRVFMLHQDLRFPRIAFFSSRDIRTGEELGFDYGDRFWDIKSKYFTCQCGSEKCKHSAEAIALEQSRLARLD
#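 Step 1: enzyme (final 20 nM) with compound, 15 min RT. Step 2: substrate peptide 500 nM and SAM 20 uM, 2 h RT. Step 3: anti-H3K9me1 antibody and AlphaScreen beads, 10 min, then plate read.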
# HP1b chromo inh = HTS for Inhibitors of HP1-beta Chromodomain Interactions with Methylated Histone Tails | Chromobox protein homolog 1 (Homo sapiens), P83916 | AlphaScreen HP1-beta / biotin-H3K9me3 peptide binding | Potency, µM (top dose mostly 114 µM), without a hit: at the highest dose activity change, negative = inhibition, actives largely listed as inhibitors | hit rate 0.56% among 390,000 | AID 540317, 2011; note: potency is the fitted concentration of half-maximal effect; nearly all actives have a fitted effect of over 70% in size
# Target sequence (P83916 whole entry, looked up): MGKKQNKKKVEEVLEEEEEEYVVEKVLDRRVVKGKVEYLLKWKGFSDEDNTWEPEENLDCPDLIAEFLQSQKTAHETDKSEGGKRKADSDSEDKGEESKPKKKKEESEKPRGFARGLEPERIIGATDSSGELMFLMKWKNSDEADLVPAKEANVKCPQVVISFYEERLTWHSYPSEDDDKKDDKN
#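 Compound inhibition of the preformed complex between 50 nM HP1-beta and 50 nM biotinylated H3K9me3 peptide was read by AlphaScreen. Buffer was PBS pH 7.4 with 0.01% Tween-20. Incubations ran 30 min at room temperature, with 10 ug/mL donor/acceptor beads.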
# Six1-Eya2 inh = qHTS Assay for Inhibitors of the Six1/Eya2 Interaction. AlphaScreen GST-Six1/His-Eya2 binding, biochemical; hits give low values. Homeobox protein SIX1 (Homo sapiens) + Protein phosphatase EYA2 (Homo sapiens), …. activity change, % (no concentration beside the values). hit rate 0.56% among 360,000; in the data active = activity change below about -65%; inconclusive = mostly about -30% to -63%; note: % is set by controls: 0 for no effect and ±100 for the full control effect
#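 Six1/Eya2 binding was read as AlphaScreen signal after compounds were pinned into GST-Six1 plus His-tagged Eya2 (5X stock 250/500 nM) in pH 8.0 Tris/NaCl/TCEP buffer, beads added, then incubated 1 h, 37 C, dark.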
# BAZ2B inh = qHTS Assay for Inhibitors of BAZ2B | hit rate 4.4% among 360,000 | AID 504333, 2011 | Bromodomain adjacent to zinc finger domain protein 2B (Homo sapiens), Q9UIF8 | AlphaScreen BAZ2B-H3K14Ac peptide displacement | Potency, µM (highest dose often 114 µM), inactives show top-dose activity change, negative = inhibition, usual class: inhibitors; note: potency is the fitted concentration of half-maximal effect; % is set by controls: 0 for no effect and ±100 for the full control effect; nearly all actives have a fitted effect of over 60% in size
#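 AlphaScreen displacement of biotin-H3(5-23)K14Ac peptide (50 nM final) from BAZ2B (50 nM final) in PBS pH 7.4, 0.01% Tween-20; complex preformed 30 min RT, then compounds (top 110 uM) 30 min RT, beads 20 min dark.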
# JMJD2A Tudor inh = qHTS Assay for Inhibitors of JMJD2A-Tudor Domain | AlphaScreen JMJD2A-Tudor / H3K4me3 peptide binding | Potency, µM (titrated, usually from 114 µM), for inactives: at the highest dose activity change, negative = inhibition, hits mostly inhibitors | hit rate 4.4% among 390,000 | AID 504339, 2011; note: potency is the fitted concentration of half-maximal effect; % is set by controls: 0 for no effect and ±100 for the full control effect; nearly all actives have a fitted effect of over 50% in size
# Starred values were filed as active, the others as inactive; ? = inconclusive; . = no result given; [ ] = another dose, or the depositor's remark. Sampled rows, rich in hits. Any-hit rate of the full collection: about 10%. Unless noted, calls come from the whole dose curve; as a rule, active = well fitted inhibition curve with a large enough effect; inconclusive = small, poorly fitted or top-dose-only effect; inactive = no such curve, though single readings can be large or run the other way.
SMILES,CtBP-E1A inh,G9a block,HP1b chromo inh,Six1-Eya2 inh,BAZ2B inh,JMJD2A Tudor inh
COc1ccccc1-c1sc2cc3c(cc2c1-c1ccc(OCCN2CCCCC2)cc1)OCO3,-3,.,-24%,-29,.,11µM*
Cc1sc(NC(=O)Nc2ccccc2)c(C(N)=O)c1C,-6,8.9µM*,?,-7,-29%,-25%
CCC(CC)NCc1ccc(OC)cc1OC,10,?,19%,6,13%,-12%
Fc1ccc(C(c2nnnn2Cc2cccs2)N2CCN(C3CCCC3)CC2)cc1 (stereo unspecified),-11,-25%[59 µM],16%,-5,?,-5%
COc1ccc(CCN(C)C(=O)Cc2ccc(-c3ccccc3)cc2)cc1OC,-7,-2%[59 µM],-9%,10,-17%,-24%
COc1ccc(/C=N\N2CCN(Cc3ccccc3Cl)CC2)cc1,.,13µM*,-13%,-16,?,?
CC(C)(C)c1ccc(NC(=O)C2=CC=CN3CCS(=O)(=O)N=C23)cc1,6,5%[2.33 µM],24%,-1,4%,-10%
CCC(=O)Nc1ccc2ccccc2c1,10,1%[59 µM],18%,-1,-4%,7%
O=C1CCCC2=C1C1(CCC1)N=C(Nc1nc3ccccc3o1)N2,.,.,.,.,.,-23%
O=C(NCCc1csc(-c2ccccc2)n1)c1ccc(Br)o1,-9,1%[59 µM],29%,-17,-3%,0%
O=C(O)c1ccc(Cl)c(S(=O)(=O)Nc2cccc(C(=O)Nc3cccc(C(F)(F)F)c3)c2)c1,-11,?,13%,14,?,-1%
CC(Cl)C(=O)c1c[nH]c2ccccc12 (stereo unspecified),-7,-47%,17%,4,-5%,0%
CCOC(=O)c1c(NC(=O)C(C)Sc2cn(CCNC(=O)c3ccccc3OC)c3ccccc23)sc2c1CCC2 (stereo unspecified),.,?,3%,.,8.9µM*,-31%
O=S(=O)(Nc1ccc(N=Nc2ccccc2)cc1)c1ccccc1,-2,32µM*,45µM*,?,35µM*,35µM*
Cc1cccc(C)c1Nc1nnc(SCc2cc([N+](=O)[O-])cc3c2OCOC3)s1,8,50µM*,21%,-4,?,-32%
O=C(CC(c1cccs1)S(=O)(=O)c1ccccc1)c1ccc(F)cc1 (stereo unspecified),-9,8.9µM*,30%,0,-24%,9%
N#CC1=C(N)Oc2c(ccc3cccnc23)C1c1ccccc1 (stereo unspecified),?,6%[59 µM],21%,7,-28%,-26%
Cc1onc(-c2ccccc2Cl)c1C(=O)Nc1ccc(-n2nncc2C(C)(C)C)cc1,5,-50%,11%,1,-3%,-14%
Nc1nc(-c2cccc(NS(=O)(=O)c3ccccc3)c2)cs1,-24,45µM*,-16%,-19,?,?
CCc1ccc(NC(=O)Cc2c(C(=O)O)c(C)cn2C)cc1,.,8%[59 µM],-6%,.,-27%,-24%
CCCN1CCCc2cc(CN(CCCN3CCOCC3)C(=O)Nc3ccc(Cl)c(Cl)c3)ccc21,.,11µM*,?,.,11µM*,13µM*
C[C@@H]1Cc2c(O)c(O)cc(O)c2C(=O)O1,2,-151%[59 µM],?,-6,?,56µM*
Cc1cccc(N2CCN(C(=O)c3ccc(NC(=O)c4nsc5ccccc45)cc3)CC2)c1C,.,0%[59 µM],22%[57 µM],.,1%,-11%
Cc1cc(/C=C2\NC(=S)N(C)C2=O)ccc1N1CCCC1,1,3%,22%,-12,40µM*,89µM*
COc1ccc(OCC(=O)Nc2ccc(Cl)c(-c3nc4ncccc4o3)c2)cc1,.,-11%[59 µM],35%,.,2%,4%
SMILES,CtBP-E1A inh,G9a block,HP1b chromo inh,Six1-Eya2 inh,BAZ2B inh,JMJD2A Tudor inh
Cc1c(C(=O)Nc2ccc3c(c2)OCO3)oc2ccccc12,-5,-9%,29%,-15,-3%,-13%
O=C(NCC(=O)N(c1cccnc1)C(C(=O)NC1CCCC1)c1cccs1)c1ccco1 (stereo unspecified),6,1%,19%,0,-1%,-6%
N#C/C(=C/c1ccc(Br)o1)C(N)=S,.,32µM*,.,.,?,.
Oc1c(Br)cc(Br)cc1/C=N/NC(=S)N[C@H]1CC2C=CC1C2 (stereo partly specified),-25,.,0%,-23,17%,40µM*
COc1cc(OC)c(OC)cc1/C=C1/Cc2ccccc2C1=O,.,-9%[2.33 µM],82%,16,4%,-22%
Cc1cccc(C)c1NC(=S)N/N=C1\CC2CC=CC12 (stereo unspecified),5,13µM*,?,0,-27%,-34%
CCOc1ccc(NCc2nc3ccccc3n2CCOc2ccccc2)cc1,-4,32µM*,-74%,?,11µM*,18µM*
CCOC(=O)[C@]12CCC=C1N(Cc1ccccc1)C(=O)[C@H](CC(=O)NCC13CC4CC(CC(C4)C1)C3)C2,-2,.,.,-10,.,.
O=C(O)CCCN1C(=O)/C(=C\c2ccccc2OCc2ccccc2)SC1=S,-13,40µM*,?,-5,50µM*,56µM*
O=C(O)C1C2C=CC(C3CC23)C1C(=O)N1CCc2ccccc21 (stereo unspecified),-12,79µM*,-28%,-5,-6%,20µM*
O=C(CN1CCCCC1)NN(Cc1ccccc1)c1ccccc1,.,16µM*,?,12,50µM*,-2%[11.4 µM]
CC(=O)N(CC(=O)O)c1ccccc1C(=O)O,-2,18µM*,12%,14,-1%,-1%
O=C1NC2(CCCC2)N=C1c1ccc(Cl)cc1,-3,-2%,14%,0,6%,-22%
Cc1ccc(-n2ncc3c(N4CCCCC4)ncnc32)cc1,.,7%[59 µM],63%,.,72%,17%
Cc1ccc(C(=O)Nc2ccc(S(=O)(=O)Nc3cnc4ccccc4n3)cc2)cc1,-6,50µM*,39%,-17,-5%,-13%
O=C1NC2=C(CCc3ccccc32)C(c2ccc(Br)cc2)N1 (stereo unspecified),2,35µM*,-11%,0,-4%,-23%
CN(C)c1ccc(CNC(=O)CN2C(=O)CSc3ccc(S(=O)(=O)N4CCCC4)cc32)cc1,.,11µM*,-23%,.,?,?
CC1CCCCN1C(=O)CNCc1ccc(F)cc1 (stereo unspecified),0,?,?,15,79µM*,3.2µM*
CCOC(=O)c1c(NC(=O)C2COc3ccccc3O2)sc2c1CC(C)(C)NC2(C)C (stereo unspecified),0,56µM*,14%,-13,?,-28%
